Assay outcomes deposited in PubChem BioAssay by National Center for Advancing Translational Sciences (NCATS).
KCNH2 WT inh – qHTS for Inhibitors of KCHN2 3.1: Wildtype qHTS; Voltage-gated inwardly rectifying potassium channel KCNH2 (Homo sapiens), Q12809; U2OS, BacMam KCNH2, thallium flux FluxOr; active compounds read low; activity change, % at 1.84 µM; 340,000 compounds, 0.37% hits; AID 720551, 2013;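 active = maximum activity change below -70%; inconclusive = maximum activity change between -70% and -50%; inactive = maximum activity change above -50%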; also: % is scaled to controls: 0 for no effect and ±100 for the full control effect
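U2OS cells were transduced with wild-type KCNH2 virus (2.03 x 10^8 / mL) for 4 h at room temperature, then cultured overnight at 37 C. Thallium flux was read with FluxOr dye. Rate constants were normalized to DMSO controls.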
mIDH1 inhibitor – qHTS for Inhibitors of mutant isocitrate dehydrogenase 1 (IDH1): qHTS. Isocitrate dehydrogenase [NADP] cytoplasmic (Homo sapiens), O75874. IDH1-R132H enzyme, NADPH consumption, diaphorase/resazurin fluorescence. Potency, µM (top dose mostly 76.6 µM), for the others: at the highest dose activity change, negative = inhibition, most hits filed as inhibitors. 390,000 compounds, 0.093% hits. AID 602179, 2012; also: potency is read from the fitted curve at half-maximal effect; % is scaled to controls: 0 for no effect and ±100 for the full control effect; nearly all actives have a fitted effect of over 65% in size
Target sequence (O75874 whole entry R132H, stated change not applied): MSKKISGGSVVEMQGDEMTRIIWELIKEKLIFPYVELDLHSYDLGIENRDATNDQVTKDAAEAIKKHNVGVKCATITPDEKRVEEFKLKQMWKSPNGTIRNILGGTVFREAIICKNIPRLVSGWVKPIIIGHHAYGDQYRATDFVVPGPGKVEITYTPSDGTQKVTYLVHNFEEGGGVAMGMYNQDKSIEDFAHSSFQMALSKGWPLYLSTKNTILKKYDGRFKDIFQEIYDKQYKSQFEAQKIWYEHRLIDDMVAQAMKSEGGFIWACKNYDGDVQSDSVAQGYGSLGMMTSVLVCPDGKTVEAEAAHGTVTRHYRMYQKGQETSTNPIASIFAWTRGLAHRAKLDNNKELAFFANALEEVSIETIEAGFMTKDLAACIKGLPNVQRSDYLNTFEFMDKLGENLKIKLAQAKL
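IDH1-R132H (0.5 ug/mL) preincubated 30 min with compound, then NADPH (0.016 mM) and alpha-KG (2 mM) added; 80 min at RT, pH 7.5. Remaining NADPH coupled via diaphorase/resazurin to fluorescence (540/590 nm); concentration-response curves normalized to no-enzyme control.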
Apoferritin bind – qHTS Assay for Identification of Novel General Anesthetics. Ferritin light chain (Equus caballus), P02791. apoferritin/1-aminoanthracene competitive binding, fluorescence. Potency, µM (doses to about 77.5 µM), for inactives: at the top dose activity change, negative = displacement, actives largely listed as inhibitors. 350,000 compounds, 0.074% hits. AID 485281, 2010; also: potency is read from the fitted curve at half-maximal effect; % is scaled to controls: 0 for no effect and ±100 for the full control effect; nearly all actives have a fitted effect of over 20% in size
Target sequence (P02791 2-175 limits assumed): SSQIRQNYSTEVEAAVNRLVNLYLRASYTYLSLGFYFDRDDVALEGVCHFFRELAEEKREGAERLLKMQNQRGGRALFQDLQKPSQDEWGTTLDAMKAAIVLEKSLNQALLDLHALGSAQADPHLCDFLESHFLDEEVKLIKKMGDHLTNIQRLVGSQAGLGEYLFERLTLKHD
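Concentration-response curves derived by four-parameter Hill fitting of normalized fluorescence, where compounds displaced 1-AMA from 10 uM horse apoferritin following a brief 10 min room-temperature incubation; propofol titration acted as positive control.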
KCNH2 3.1 inh – qHTS for Inhibitors of KCHN2 3.1: Mutant qHTS. U2OS KCNH2 3.1, thallium flux FluxOr; active compounds read low. activity change, % (tested at about 1.8 µM). 340,000 compounds, 0.95% hits. AID 720553, 2013;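 active = maximum activity change below -70%; inconclusive = maximum activity change from -70% to -50%; inactive = maximum activity change above -50%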;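 also: thallium influx rate constant from kinetic fluorescence after stimulation buffer; % is scaled to controls: 0 for no effect and ±100 for the full control effect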
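FluxOr-based Tl+ influx in U2OS cells transduced with KCNH2 3.1 virus; rate constants normalized to DMSO controls.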
S-ASM inh – Inhibitors of Secretory Acid Sphingomyelinase (S-ASM): qHTS | Potency, µM (titrated, usually from 57.5 µM), for the others: at the highest dose activity change, negative = inhibition, usual class: inhibitors | 340,000 compounds, 0.006% hits | placental ASM, HMU-PC fluorogenic substrate, 60 min | Sphingomyelin phosphodiesterase (Homo sapiens), P17405; also: potency is read from the fitted curve at half-maximal effect
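HMU-PC0 cleavage (9 uM final) by human placental ASM, 60 min at 37 °C following 10 min compound exposure at RT; stopped at pH 10, fluorescence Ex 386/Em 447 nm.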
* hit, by the source's call; [ ] = remark or other dose. Shown are actives, neighbours in structure and some others; about 1.2% of the full set was active somewhere. Unless noted, calls follow the shape of the dose curve; as a rule, active = well fitted inhibition curve with a large enough effect; inconclusive = small, poorly fitted or top-dose-only effect; inactive = no such curve, though single readings can be large or run the other way.

For OC(COCc1ccco1)CN1CCN(C(c2ccccc2)c2ccccc2)CC1 (centres undefined) the results were KCNH2 WT inh -76*, mIDH1 inhibitor 4%, Apoferritin bind -14%, KCNH2 3.1 inh -104* and S-ASM inh -1%.
OC(Cc1nc2ccccc2[nH]1)c1ccccc1Cl (centres undefined) was read as KCNH2 WT inh -10, mIDH1 inhibitor 3%, Apoferritin bind -20%, KCNH2 3.1 inh -74* and S-ASM inh 3%.
For Cc1occc1C(=O)N(C)CC1CCCN(CCc2ccc(Cl)cc2)C1 (centres undefined) the results were KCNH2 WT inh 11, mIDH1 inhibitor -1% and KCNH2 3.1 inh -72*.
`Nc1ccc(C23CC4CC(CC(CO)(C4)C2)C3)cc1` gave KCNH2 WT inh -6, mIDH1 inhibitor 7%, Apoferritin bind inconclusive, KCNH2 3.1 inh 9 and S-ASM inh -1%.
`Cc1cccc(OCCn2c(SCC(N)=O)nc3ccccc32)c1` gave mIDH1 inhibitor 12% and Apoferritin bind 33%.
Clc1nnc(NC2CCCCC2)c(Cl)c1Cl was read as KCNH2 WT inh 11, mIDH1 inhibitor -3% and KCNH2 3.1 inh -77*.
O=C(CN1CCN(Cc2ccc(F)cc2)CC1)Nc1nc2ccccc2s1 was read as KCNH2 WT inh -16, mIDH1 inhibitor 5%, Apoferritin bind -13%, KCNH2 3.1 inh -74* and S-ASM inh 1%.
`COc1ccc(/C=N/NC(=O)c2ccc(C)cc2)cc1CN1CCN(c2ccc(F)cc2)CC1` gave KCNH2 WT inh -72*, mIDH1 inhibitor 15%, Apoferritin bind -9%, KCNH2 3.1 inh -108* and S-ASM inh 2%.
For O=C(NCCCn1ccnc1)Nc1ccc(Cl)c(Cl)c1 the results were KCNH2 WT inh 2, mIDH1 inhibitor 3%, Apoferritin bind -12%, KCNH2 3.1 inh -24 and S-ASM inh -1%.
`Cc1cc(=O)n2nc(N3CCC(C(=O)Nc4c(C)cccc4C)CC3)sc2n1` gave mIDH1 inhibitor 16% and Apoferritin bind -4%.
For Cc1ccc(-n2c(Cc3cccs3)nnc2SCC(=O)Nc2ccc(F)c(F)c2)cc1 the results were KCNH2 WT inh -77*, mIDH1 inhibitor 3%, Apoferritin bind 12%, KCNH2 3.1 inh -15 and S-ASM inh -9%.
Screening CC(C)(C)C(=O)N1CCN(c2ccnc3cc(Cl)ccc23)CC1 returned KCNH2 WT inh 5, mIDH1 inhibitor 1%, Apoferritin bind 1%, KCNH2 3.1 inh -32 and S-ASM inh -2%.
`O=C(Nc1ccccc1Oc1cccnc1)C1CCCN(C/C=C/c2ccccc2)C1` (centres undefined) gave KCNH2 WT inh -19, mIDH1 inhibitor 3%, Apoferritin bind -10%, KCNH2 3.1 inh -85* and S-ASM inh 6%.
Screening CCN(CC)c1ccc(-c2c(C#N)c(N)nc(OC)c2C#N)cc1 returned KCNH2 WT inh -9, mIDH1 inhibitor -4%, Apoferritin bind 31%, KCNH2 3.1 inh -70* and S-ASM inh inactive.
Screening COc1cccc(NS(=O)(=O)c2ccc3[nH]cc(C(=O)NC4CCCCC4)c(=O)c3c2)c1 returned mIDH1 inhibitor -10% and Apoferritin bind inconclusive.
`COc1ccc(CC2(CO)CCN(CC3=Cc4cc(Cl)ccc4OC3)CC2)cc1` gave KCNH2 WT inh -41, mIDH1 inhibitor 3%, Apoferritin bind -11%, KCNH2 3.1 inh -74* and S-ASM inh -2%.
`CN(C)c1ccc(/C=N/NC(=O)c2nnn(-c3nonc3N)c2CN2CCCCCC2)cc1` gave KCNH2 WT inh 7, mIDH1 inhibitor 4%, KCNH2 3.1 inh -38 and S-ASM inh 35%.
Screening CCCCn1cc(S(=O)(=O)c2ccc(CC)cc2)c(=O)c2cc(F)c(N3CCOCC3)cc21 returned mIDH1 inhibitor -9% and Apoferritin bind -17%.
`COc1ccc(-c2ccnc3nc(N4CCOCC4)nn23)cc1` gave KCNH2 WT inh -4, mIDH1 inhibitor 4%, Apoferritin bind 3%, KCNH2 3.1 inh -108* and S-ASM inh 269%.
`CN1C[C@@H]2C(c3ccccc3)C3(c4ccc(C#N)cc4)CC2(C3)[C@H]1c1ccccc1` (some centres undefined) gave KCNH2 WT inh -45, mIDH1 inhibitor -4%[38.3 µM], Apoferritin bind -2%, KCNH2 3.1 inh -112* and S-ASM inh -2%.
Screening CCOC(=O)C1(CCOc2ccccc2)CCN(Cc2cccc(OC)c2O)CC1 returned KCNH2 WT inh -102*, mIDH1 inhibitor 0%, Apoferritin bind 10%, KCNH2 3.1 inh -113* and S-ASM inh 2%.
For Cc1ccc(S(=O)(=O)N2CCc3cc(C(=O)Nc4c(F)cccc4F)ccc32)cc1 the results were mIDH1 inhibitor -7% and Apoferritin bind 1%.
`O=C(NCCN1CCOCC1)c1cc(-c2cccs2)on1` gave KCNH2 WT inh -11, mIDH1 inhibitor 10%, Apoferritin bind -7%, KCNH2 3.1 inh -172* and S-ASM inh 0%.
Screening Cc1ccc(-n2c(=O)c3c4c(sc3n(CC(=O)C(C)(C)C)c2=O)CCCCC4)cc1C returned mIDH1 inhibitor -7% and Apoferritin bind 4%.
For COc1ccc(CCN2CCCC(CN(C)Cc3cc(OC)ccc3OC)C2)cc1 (centres undefined) the results were KCNH2 WT inh 70, mIDH1 inhibitor 1%, Apoferritin bind -6%, KCNH2 3.1 inh -40 and S-ASM inh 5%.
`COC(=O)/C(=C\C(=O)c1ccc([N+](=O)[O-])cc1)Nc1ccc(OC)cc1` gave KCNH2 WT inh -6, mIDH1 inhibitor 8%, Apoferritin bind 1%, KCNH2 3.1 inh -77* and S-ASM inh -24%.
For Cc1ccc(N2CCN(C(=O)c3cn(CC4CCCCC4)nn3)C(C)C2)cc1 (centres undefined) the results were KCNH2 WT inh -6, mIDH1 inhibitor 1%, KCNH2 3.1 inh -71* and S-ASM inh -6%.
`CCc1ccccc1NC(=O)c1cc(S(=O)(=O)N2CCCc3ccccc32)ccc1F` gave mIDH1 inhibitor -4% and Apoferritin bind -2%.
For CCc1ccc(CN(C)C(=O)CC2C(=O)NCCN2Cc2ccoc2)cc1 (centres undefined) the results were KCNH2 WT inh 9, mIDH1 inhibitor -3%, Apoferritin bind -12%, KCNH2 3.1 inh -85* and S-ASM inh 2%.
